According to PubChem BioAssay:
Active and inactive are the calls of the source.

Experiments:
Albumin (Bos taurus) = Albumin (Bos taurus) (UniProt P02769); assay: bovine serum albumin binders on microarray, profiling panel, artefact control for SMM control protein annotation, biochemical, small-molecule microarray, Alexa647 label, 635/667 nm fluorescence (AID 1118); details: BSA-A647 binding, fluorescence 635 nm, higher = more signal;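 also: score merges 667 nm emission intensity and signal-to-noise per printed compound spot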
Chain of Albumin (Bos taurus) (P02769 whole entry, looked up): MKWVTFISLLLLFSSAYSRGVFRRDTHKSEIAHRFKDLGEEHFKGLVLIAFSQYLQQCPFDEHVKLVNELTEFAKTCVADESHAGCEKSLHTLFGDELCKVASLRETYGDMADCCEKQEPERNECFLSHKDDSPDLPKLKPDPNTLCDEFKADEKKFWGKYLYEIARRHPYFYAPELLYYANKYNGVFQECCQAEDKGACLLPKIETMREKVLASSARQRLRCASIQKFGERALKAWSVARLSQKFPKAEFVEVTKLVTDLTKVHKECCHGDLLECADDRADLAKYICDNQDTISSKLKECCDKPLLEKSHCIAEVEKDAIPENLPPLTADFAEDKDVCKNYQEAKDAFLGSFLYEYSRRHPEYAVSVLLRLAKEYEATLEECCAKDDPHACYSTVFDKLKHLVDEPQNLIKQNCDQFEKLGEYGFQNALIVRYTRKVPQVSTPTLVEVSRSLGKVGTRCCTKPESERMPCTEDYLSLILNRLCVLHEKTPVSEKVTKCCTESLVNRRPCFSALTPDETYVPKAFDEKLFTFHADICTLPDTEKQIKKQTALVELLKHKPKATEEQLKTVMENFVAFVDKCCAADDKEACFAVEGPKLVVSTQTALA

[1] = small-molecule microarray binders of probe aXIP, primary screen, biochemical, NeuroSMM set, 635/667 nm fluorescence (AID 1119); details: higher = more signal, called active from +8 up or from −8 down;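 also: probe is the protein aXip251-270 applied at 1 µg/mL to compound-printed slides; binding of probe to printed compounds measured as 667 nm fluorescence plus signal to noise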
[2] = small-molecule binders of probe aNOTCH3, primary screen, biochemical, small-molecule microarray, 635/667 nm fluorescence (AID 1120); details: higher = more signal;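 also: probe is a biotin-tagged antibody raised against NOTCH3 rather than NOTCH3 protein; score merges spot fluorescence near 667 nm with spot signal to noise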
[3] = small-molecule binders of probe aNOTCH2, primary screen, biochemical, small-molecule microarray, 635/667 nm fluorescence (AID 1121); details: higher = more signal;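 also: score merges feature fluorescence read at 667 nm with its signal to noise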
[4] = molecular target: Carbonic anhydrase 2 (Homo sapiens) (UniProt P00918); assay: CAII small-molecule binders, profiling panel, biochemical, small-molecule microarray, Alexa647-labelled CAII (AID 1122); details: CAII-A647 binding fluorescence, higher = more signal
[5] = COS7 lysate on small-molecule microarray, probe aHis, 635 nm (AID 1123); details: COS7 cell lysate, fluorescence, higher = more signal;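 also: z-score combines 667nm fluorescence intensity with signal-to-noise per printed compound spot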
[6] = compound binding in COS7 lysate, probe aLAP1, primary screen, cell lysate, small-molecule microarray (AID 1124); details: probe aLAP1, fluorescence, higher = more signal;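 also: lysate comes from COS7 cells expressing LAP1 and is applied at 0.3 µg/mL; score merges spot fluorescence near 667 nm with signal-to-noise over triplicate slides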
Sam68 (KHDRBS1) = assay: Sam68 small-molecule binders, primary screen, biochemical, small-molecule microarray, 635 nm fluorescence (AID 1125); details: small-molecule microarray binding, higher = more signal;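 also: score merges 667 nm channel intensity with signal to noise over triplicate slides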
[7] = system: Chordin-like protein 2 (CHRDL2); assay: CHRDL2 small-molecule binders, primary screen, biochemical, small-molecule microarray, 635 nm fluorescence (AID 1126); details: small-molecule microarray binding, fluorescence 635 nm; higher = more signal;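 also: printed compound slides probed with Chrdl2 protein at 4 µg/mL for 1 h at 4 C; score merges 667 nm emission intensity with signal to noise over three replicate slides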
[8] = molecular target: Concanavalin-A (Canavalia ensiformis) (UniProt P02866); assay: ConA small-molecule binders, primary screen, artefact control for SMM control protein annotation, biochemical, small-molecule microarray, Alexa647 label, 635 nm (AID 1127); details: ConA-A647 binding fluorescence, higher = more signal;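 also: z combines 667 nm emission intensity with signal-to-noise across three replicate slides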
Chain of Concanavalin-A (Canavalia ensiformis) (P02866 whole entry, looked up): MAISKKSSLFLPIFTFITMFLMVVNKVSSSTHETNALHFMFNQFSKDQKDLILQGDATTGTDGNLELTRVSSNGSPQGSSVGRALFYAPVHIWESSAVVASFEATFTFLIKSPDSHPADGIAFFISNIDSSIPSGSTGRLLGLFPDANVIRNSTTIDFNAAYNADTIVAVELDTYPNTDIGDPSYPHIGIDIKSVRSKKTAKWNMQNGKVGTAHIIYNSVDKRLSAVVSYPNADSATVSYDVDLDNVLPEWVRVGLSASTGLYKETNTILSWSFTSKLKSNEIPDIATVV

Structure (SMILES) | composite z-score (Albumin (Bos taurus)) | composite Z-score [1] | composite z-score [2] | composite z-score [3] | composite z-score [4] | composite z-score [5] | composite z-score [6] | composite z-score (Sam68 (KHDRBS1)) | composite z-score [7] | composite z-score [8]
C=CC(COC(C)=O)NS(=O)(=O)c1ccc(Br)cc1 (stereo not given) | -0.68 | 0.0518 (inactive) | -0.0337 | -0.133 | -0.0235 | -0.01 | 0.0423 | 0.591 | 0.912 | 0.682
[N-]=[N+]=NCc1ccccc1C[C@]1(C(=O)NCC(O)CO)N=C(c2ccc(OCCCO)cc2)O[C@H]1c1ccccc1N=[N+]=[N-] (stereo not given in full) | 0.675 | 0.529 (inactive) | 0.254 | -0.0059 | 0.652 | 1.57 | 0.0131 | 0.283 | -0.44 | 0.565
CS(=O)(=O)CCOC(=O)C1=CC(CCCO)=CC(c2cccs2)N(Cc2cc3c(cc2Br)OCO3)C=C1C(=O)OCCS(C)(=O)=O (stereo not given) | 0.974 | 1.05 (inactive) | 0.183 | -0.0149 | 0.337 | 1.64 | 0.817 | 1.3 | 0.164 | 0.986
COc1cc2c(cc1O)C(C)N(Cc1cccc(OC(F)(F)F)c1)CC2 (stereo not given) | 0.986 | 0.414 (inactive) | -0.0204 | -0.0839 | 0.662 | 2.23 | 0.572 | 0.851 | -0.236 | 0.446
[N-]=[N+]=NCc1ccccc1C[C@@]1(C(=O)N2CCOCC2)N=C(c2ccc(OCCCO)cc2)O[C@@H]1c1ccccc1CN=[N+]=[N-] | 0.922 | 0.696 (inactive) | 0.713 | 0.266 | 0.586 | 2.61 | 1.29 | 1.31 | -0.725 | 1.14
Cc1ccc(F)cc1S(=O)(=O)N[C@@H]1CCN(Cc2ccc(-c3ccccc3)cc2)C1 | 0.413 | -0.569 (inactive) | -0.126 | -0.0598 | 0.482 | 0.249 | 0.625 | 0.581 | 0.776 | -0.0888
CCOC(=O)C1=CCC(c2ccc(C#N)cc2)N(S(=O)(=O)c2ccc(C)cc2)C1 (stereo not given) | 0.886 | 0.356 (inactive) | 0.1 | 0.188 | 0.695 | 1.63 | 1.18 | 1.3 | -0.1 | 1.14
O=C1OCCC/C=C\[C@H]2OC34C=CCN(Cn5nnc6ccccc65)C(=O)[C@H]3N(CCCCCO)C(=O)[C@@H]4C12 (stereo not given in full) | 0.743 | -0.263 (inactive) | -0.267 | -0.14 | 0.881 | 0.0505 | -0.477 | -0.445 | -0.977 | -0.702
COCCOC(=O)N1C(=O)[C@@]2(c3cc(C#CCCO)ccc31)[C@H](c1ccc(O)cc1)N1[C@H](c3ccccc3)[C@H](c3ccccc3)OC(=O)[C@H]1[C@@H]2C(N)=O | 0.136 | 0.257 (inactive) | -0.0967 | -0.0956 | 0.738 | 0.831 | 1.73 | 0.761 | -0.552 | 0.59
NCCCCCNC(=O)[C@H]1C[C@H]2C(=O)NCC(=O)N2[C@H]1c1cccc(OCCO)c1 | 0.0356 | 0.131 (inactive) | 0.204 | -0.136 | 0.429 | 1.12 | 0.391 | 1.32 | 0.636 | 1.16
CCCCCN1CC=CC23O[C@@H]4/C=C\CCC(C)OC(=O)C4[C@H]2C(=O)N(CCCCCO)[C@@H]3C1=O (stereo not given in full) | -0.299 | -0.127 (inactive) | -0.149 | -0.144 | 0.685 | -0.389 | -0.29 | -1.09 | -0.793 | -0.541
CO[C@H]1O[C@H](CO)[C@@H](OC(=O)Nc2ccc(Oc3ccccc3)cc2)[C@H](OC(=O)Nc2ccccc2)[C@H]1OC(=O)Nc1ccccc1 | 0.832 | 0.914 (inactive) | 0.295 | -0.0064 | 0.467 | 2.09 | -0.0652 | 1.3 | -0.0078 | 1.16
C=CCNC(=O)[C@@H]1[C@H]2C(=O)O[C@H](c3ccccc3)[C@H](c3ccccc3)N2[C@H](c2ccccc2OCCO)[C@@]12C(=O)Nc1ccc(C#CC3=CCCCC3)cc12 | 0.482 | -0.224 (inactive) | 0.0105 | -0.0907 | 0.271 | 2.18 | 0.536 | 1.3 | 0.436 | 0.99
CCOC(=O)C1=CC[C@@H](c2ccccc2Cl)N(S(=O)(=O)c2ccc(C)cc2)C1 | 0.963 | 0.817 (inactive) | 0.0738 | 0.145 | 0.563 | 2.04 | 0.837 | 1.06 | -1.04 | 1.04
O=C1C[C@@](C(=O)NC2CC2)(c2ccc([N+](=O)[O-])cc2)[C@@H](c2ccc(CO)cc2)N1CC12CC3CC(CC(C3)C1)C2 | 0.374 | -0.172 (inactive) | -0.0236 | -0.0091 | 0.22 | 0.681 | -0.107 | 0.684 | -0.203 | 1
CCOC(=O)C[C@H]1[C@H](OC(=O)c2ccc(-c3ccccc3)cc2)[C@@H](NC(=O)c2ccc(-c3ccccc3)cc2)c2cc(OCCCO)ccc2N1C(=O)Cc1ccc(OC)cc1 | 0.225 | -0.576 (inactive) | -0.0146 | -0.125 | -0.0968 | 0.589 | -0.002 | -0.316 | -0.15 | 0.363
COCCOC(=O)N1C(=O)[C@@]2(c3ccccc31)[C@H](C(=O)Nc1nc3ccccc3s1)[C@H]1C(=O)O[C@H](c3ccccc3)[C@H](c3ccccc3)N1[C@@H]2c1ccc(OCCO)cc1 | 0.735 | -0.533 (inactive) | 0.127 | -0.169 | 0.287 | 2.33 | 1.39 | 1.29 | 0.594 | 1.16
COCCCNC(=O)[C@@]1(c2ccc([N+](=O)[O-])cc2)CC(=O)N(CC23CC4CC(CC(C4)C2)C3)[C@@H]1c1ccc(CO)cc1 | 0.197 | 0.324 (inactive) | 0.204 | -0.117 | 0.43 | 0.726 | 0.375 | 1.28 | 0.556 | 1.08
COc1ccc(C(=O)Nc2cccc(CN3C(=O)[C@]4(O[C@H](CC(=O)N5CCC[C@H]5CO)[C@@H]([Si](C)(C)c5ccc(OC)cc5)[C@@H]4C)c4ccccc43)c2)cc1 | 0.114 | 0.535 (inactive) | -0.0044 | -0.112 | 0.485 | 1.79 | 0.276 | 1.01 | 0.76 | 1.02
CC(C)N1C(=O)c2ccccc2[C@@H](C(=O)NCCCN(C)C)[C@@H]1c1ccc(CO)cc1 | 0.955 | -0.109 (inactive) | -0.15 | 0.0364 | 0.901 | 0.82 | 0.0206 | 0.297 | -1.91 | 0.289
COC(=O)[C@@]1(Cc2ccccc2)N=C(c2ccc(OCCCO)cc2)O[C@H]1c1ccccc1N=[N+]=[N-] | -0.541 | 2.98 (inactive) | 0.104 | 0.114 | 0.111 | 1.37 | 0.863 | 1.06 | 0.968 | 0.649
CC(C)C[C@@H]1NC(=O)[C@@H]2C[C@H](C(=O)NCCCCCC[N+](C)(C)C)[C@H](c3ccc(O)cc3)N2C1=O | -0.0787 | 0.729 (inactive) | 0.0562 | -0.189 | 0.678 | 1.58 | 0.301 | 1.25 | 1.33 | 0.989
